# Bioassay records from PubChem.
# ST2 inh = blocks human ST2 binding to IL-33. AlphaLISA ST2-Fc/biotin-IL-33 interaction, 1 h. inhibition, % for hits at 17 µM. 2.3% of 78,000 active. AID 1259354; in the data active = inhibition above about 30%
# Target sequence (Q01638 whole entry, looked up): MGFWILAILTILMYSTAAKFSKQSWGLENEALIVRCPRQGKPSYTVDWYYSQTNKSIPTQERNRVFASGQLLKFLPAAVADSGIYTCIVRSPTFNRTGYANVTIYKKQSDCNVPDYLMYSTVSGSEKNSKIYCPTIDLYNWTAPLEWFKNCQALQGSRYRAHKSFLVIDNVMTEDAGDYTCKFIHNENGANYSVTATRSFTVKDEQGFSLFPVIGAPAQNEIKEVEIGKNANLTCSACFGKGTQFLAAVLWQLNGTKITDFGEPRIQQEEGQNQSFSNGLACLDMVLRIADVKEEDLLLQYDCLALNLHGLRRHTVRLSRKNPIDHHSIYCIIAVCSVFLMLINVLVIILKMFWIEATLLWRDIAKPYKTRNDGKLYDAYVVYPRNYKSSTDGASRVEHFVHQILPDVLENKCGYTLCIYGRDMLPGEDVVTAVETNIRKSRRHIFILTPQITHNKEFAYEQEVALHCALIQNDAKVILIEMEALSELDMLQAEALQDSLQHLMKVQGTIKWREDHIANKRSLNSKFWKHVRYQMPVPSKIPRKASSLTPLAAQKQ
# * marks the source's active call; other numbers are inactive results; i = inactive. Only a selection was taken, and hits are over-represented in it overall.
SMILES,ST2 inh
CC(C)c1ccc(NC(=O)O[C@@H]2CO[C@H]3[C@@H]2OC[C@@H]3NS(=O)(=O)c2ccccc2C#N)cc1,i
O=C(CCCc1cccs1)N1[C@H]2CCNC[C@@H]1CC2,i
Cc1ccc(/C=c2\sc3nnc(-c4ccccc4Cl)n3c2=O)o1,37.0%*
CCCn1cnc2cc(NCc3ccncc3)ccc21,i
Cc1cc(C)n(-c2ccccc2)n1,i
C=CCNC(=O)CN1C(=O)C(CC)Oc2ccccc21 (stereo not drawn),i
O=C(c1ccccc1Cl)N1CCN=C1SCc1ccccc1F,i
Oc1cc(O)cc(/C=C/c2ccc(O)c(O)c2)c1,33.0%*
Cc1nc(N2CCC(NCC3C4CC5CC(C4)CC3C5)CC2)nc2cc(S(C)(=O)=O)ccc12 (stereo not drawn),i
CCCN1CCN(CCCNC(=O)CSc2cc(=O)n(C)c3ccccc23)CC1,i
Clc1ccc(CN2CCc3ccccc3C2)cc1Cl,i
COc1ccc(NC(=O)c2ccc3c(c2)OCO3)c(OC)c1,i
C=CCN1C(=Nc2cccnc2)SCC1(O)c1ccccc1 (stereo not drawn),53.0%*
CCOc1ccc(S(=O)(=O)N2CCSC2c2ccc(OC)c([N+](=O)[O-])c2)cc1 (stereo not drawn),i
CC1(c2cccnc2)CC(=O)c2cc(O)ccc2O1 (stereo not drawn),i
N=C1S/C(=C\c2ccccc2F)C(=O)N1c1ccc2c(c1)OCO2,i
CCOc1ccc(/C=C2\N=C(c3cccc(F)c3)OC2=O)cc1OC,i
CCC(Oc1ccc2c(c1)CCCC2)C(=O)N1CCc2[nH]ncc2C1 (stereo not drawn),i
COCc1cc(C)nc(N2CCCCC2)c1C#N,i
CCN(CC)c1ccc(C2C3=C(CC(C)(C)CC3=O)Nc3nc(SC)[nH]c(=O)c32)cc1 (stereo not drawn),i
CNC(=O)C(C)N(C)Cc1nc2ccccc2n1CC(C)C (stereo not drawn),i
CC(=O)N1CCn2c3c(c4cc(C)ccc42)CCCC31 (stereo not drawn),i
CC1CN(C(=O)Cn2cnc3c2c(=O)n(C)c(=O)n3C)CC(C)O1 (stereo not drawn),95.0%*
Cc1noc2ncnc(N3CCC(N4CCCC(C(=O)N5CCCC5)C4)CC3)c12 (stereo not drawn),i
CC(=O)Nc1nc2ccc(OC(F)(F)F)cc2s1,i
SMILES,ST2 inh
CN(CCCNC(=O)C1CCCN1c1nnc(N2CCCC2=O)s1)C1CCCCC1 (stereo not drawn),i
CCOC(=O)CN1N=C(c2ccccc2)CCC1=O,i
C=CCNC(=O)Cc1ccc(NC(=O)CCC)cc1,i
O=C(NCc1cccnc1)c1ccc2nc3ccc(Cl)cc3c(=O)n2c1,i
Cc1ccccc1C1=N/C(=C\c2ccccc2)C(=O)O1,33.0%*
CC1(C2CCCCC2)Cc2ccccc2-c2nc3[nH]ncn3c(=O)c21 (stereo not drawn),i
Cc1ccc2[nH]c3c(c2c1)CCCC3NCc1ccc(F)cc1 (stereo not drawn),32.0%*
CCCCOc1ccc2c3c(c(=O)oc2c1)CCCC3,i
C(=C\c1cc(/C=C/c2ccccc2)ncn1)/c1ccccc1,i
O=C(O)COc1ccc(NC(=O)C2CCCCC2)cc1,i
O=C1c2ccccc2-c2ccc(Br)cc21,32.0%*
O=S(=O)(c1ccc(Cl)cc1)c1nc(/C=C/c2ccccc2)oc1N1CCOCC1,31.0%*
COc1ccc(CC(=O)Nc2ccccc2Cl)cc1,i
COc1ccc([N+](=O)[O-])cc1NC(=O)COc1ccc(C)cc1Br,i
CSc1ccc(NC(=O)c2sc3nc(-c4ccc(F)cc4)ccc3c2N)cc1,44.0%*
CC1(C(=O)NC2CCCC2)CCC(=O)N1CCN1CCOCC1 (stereo not drawn),i
COCCNC(=S)N[C@H]1C[C@H]2C(=O)NC[C@@H](CCC(=O)N3CCN(c4ccccn4)CC3)N2C1,i
O=C(CN1C(=O)/C(=C/c2ccccc2F)Sc2ccccc21)N1CCCCC1,39.0%*
O=C1CCN(C(=O)c2nn(CCc3ccccc3)c3c2CN(C(=O)Cc2cccs2)CC3)CCN1,33.0%*
O=C1CCC(=O)NCCCCCN(O)C(=O)CCC(=O)NCCCCCN(O)C(=O)CCC(=O)NCCCCCN1,39.0%*
c1ccc(NC2CCN(Cc3cc4n(n3)CCCNC4)CC2)nc1,i
Cc1ccc(-c2nc(N3CCC4(CC3)OCCO4)c3ccccc3n2)cc1,i
CC1(C)Cc2cc(CNC(=O)CC3C(=O)NCCN3C3CCCC3)ccc2O1 (stereo not drawn),i
CSc1ncc(C(=O)N[C@@H]2C[C@H]3C(=O)N(C)CC(=O)N3C2)cn1,i
Nc1cc(NC(=O)C23CC4CC(CC(C4)C2)C3)cc(Oc2ccccc2)c1,i
SMILES,ST2 inh
COc1ccc(-n2c(SCC(N)=O)nc3c([nH]c4ccccc43)c2=O)cc1,i
COc1ccc(OC)c(N=Cc2c(O)c(OC)cc(Br)c2Br)c1,i
COc1ccc(C2(C(=O)N3CCCC(O)(CO)C3)CC2)cc1 (stereo not drawn),i
Nc1nonc1-n1nnc(C(=O)N2CCCC2)c1-c1ccccc1,i
CCOc1ccc(C(=O)NCCNS(=O)(=O)c2ccc(Cl)cc2)o1,i
Clc1cccc(CN2CCCCCC2)c1,i
Cc1ccc(CN2CCN(C(=O)c3n[nH]c4c3CCC4)C(C)C2=O)cc1 (stereo not drawn),i
COc1ccccc1/C=C1\C(=O)N(c2ccc(Cl)c(Cl)c2)N=C1C,i
N#C/C(=C\c1ccc(I)cc1)c1nc(-c2ccc([N+](=O)[O-])cc2)cs1,i
COc1cccc(NC(=O)c2coc(=O)c3ccccc23)c1,i
COc1ccc(N2C(=O)S/C(=C\c3ccc(O)cc3)C2=O)cc1,i
c1ccc(CN2CC[C@H](c3nnc(-c4cccnc4)o3)C2)cc1,34.0%*
CC(C)NC(=O)c1cc(-c2ccc(Cl)c(Cl)c2)on1,i
CC1=NN(c2ccccc2)C(=O)/C1=C\c1ccccc1OCc1ccccc1,40.0%*
COc1ccc(-c2nnc(NC(=O)Nc3ccc(C)c(C)c3)s2)cc1OC,i
CCN(Cc1nc[nH]c1C)C1CCS(=O)(=O)C1 (stereo not drawn),i
CCNc1ccc(N)c(C)c1C,79.0%*
CC1CC(=O)C2=C(C1)OC(N)=C(C#N)C2c1ccc(Br)s1 (stereo not drawn),i
COc1ccc(OC)c(CNC(=O)c2cc(-c3cccs3)nc3ccccc23)c1,i
O=C(NC1CCCCCCC1)C1c2ccccc2C(=O)N1C1CCCC1 (stereo not drawn),i
CC1=C(C(=O)OCCc2ccccc2)C(c2cccs2)NC(=O)N1C (stereo not drawn),i
OCCCn1c(-c2ccc(F)cc2)csc1=Nc1ccc(Cl)cc1,46.0%*
COc1ccc(NCCNC(=O)c2ccc(Cl)cc2)c([N+](=O)[O-])c1,32.0%*
Cc1nc(CNC(=O)c2cccc(Cn3cccn3)c2)cs1,i
COC(=O)c1c(C)nc2n(CCN3CCOCC3)c3ccccc3n12,i
SMILES,ST2 inh
CCn1cnnc1CCNC(=O)c1occc1C,i
COc1cccc(Cl)c1-c1csc(C(N)=O)c1,i
COc1ccc(Cl)cc1N1C(=O)c2c(C)nc3ccccc3c2C1=O,31.0%*
CCC(=O)N1c2ccccc2-c2nnc(SC)nc2OC1c1cccc(OC)c1 (stereo not drawn),i
CCOc1cc(C=O)cc(I)c1OCC(=O)O,i
CS(=O)(=O)NC[C@H]1O[C@@H](CC(=O)Nc2ccccc2)[C@H](O)[C@@H]1O,i
CCCN1CCN(CCCNC(=O)c2cn(CC(C)C)c(=O)c3c2c2ccccc2n3C)CC1,i
N=C1S/C(=C\c2ccc(O)cc2)C(=O)N1c1ccc(F)cc1,i
